Data published in ChEMBL document CHEMBL4513216, “Probing the Open Global Health Chemical Diversity Library for Multistage-Active Starting Points for Next-Generation Antimalarials” (ACS Infect Dis, 2020).
In all, about 69,000 compounds went through this assay and about 8,600 (12%) showed an effect of 50% or more. Only a selection was taken, and strong results are over-represented in it overall.

Each compound was assayed on Plasmodium berghei (assay: Screen against P. berghei liver stage (PbLuc), transformed with Luciferase, at 10uM). Conditions: tested at 10 uM.
Format: functional, HepG2
Cc1nn(C)cc1CN1CCCC(n2c(=O)oc3ccccc32)C1 (configuration not stated) gave an INHIBITION of 43.35%. With O=S1(=O)[C@@H](c2ccccc2)[C@H](CO)CN1C1CC1 the INHIBITION was -1.99%. With CCc1cnc(CN(C)C2CCN(CC(=O)Nc3nccs3)C2)o1 (configuration not stated) the INHIBITION was 52.3%. CC(C)c1noc(OCc2cccc(C#N)c2)n1 was tested, and the INHIBITION was 46.1%. Cc1ncc(-c2ccnc(SCCN(C)C)n2)c(-c2ccco2)n1 showed an INHIBITION of 70.8%. Work on Cc1cnn(CC2CCCN2Cc2cc(C)on2)c1 (configuration not stated) yielded an INHIBITION of 4.585%. With OC1(CN2CCCC2)COCCN(c2ncnc3[nH]cnc23)C1 (configuration not stated) the INHIBITION was 56.1%. COCCN1CCN(Cc2csc(-c3cnn(C)c3)n2)CC1 showed an INHIBITION of 7.75%. In the case of Cc1noc(C2CCN(Cn3cc(Br)cn3)CC2)n1, the INHIBITION is reported as -47%. For CC(C)NC(=O)CNC(C)c1c(F)cccc1Cl (configuration not stated), the INHIBITION was 31.2%. For c1ccc(-c2cnc(CNC3CCCN(c4cccnn4)C3)o2)cc1 (configuration not stated), the INHIBITION was 51.2%. For COc1cccc2ccc(CN3CCN(c4ncccc4C)CC3)nc12, the INHIBITION was 61.1%. Cc1ncc(-c2ccnc(SCCN)n2)c(-c2ccco2)n1 gave an INHIBITION of 42.6%. For O=C(c1ccc[nH]1)N1CCc2cc(S(=O)(=O)N3CCOCC3)ccc2C1, the INHIBITION was 42.8%. O=C(OCc1cc(=O)n2cc(Br)ccc2n1)c1ccc2c(c1)OCO2 gave an INHIBITION of 19.8%. CCC(=O)NCCNC(=O)c1nn(C)c(C)c1Cl was tested, and the INHIBITION was -23%. Cc1cc(NC(C)c2csc(C)n2)n2nc(C)c(C)c2n1 (configuration not stated) showed an INHIBITION of 25.4%. Cc1cc(CC(=O)NC2CCCN(c3ccccc3F)C2=O)n[nH]1 (configuration not stated) gave an INHIBITION of 13.6%. Compound CN(Cc1cccc(OCCO)c1)Cc1cccc2ncccc12 has an INHIBITION of 76.6%. Compound Cc1cccc(CN2CCN3C(=O)NC[C@H]3C2)n1 has an INHIBITION of -27.5%. With CCCc1cc(NCc2cc(C)on2)n2nccc2n1 the INHIBITION was 23.8%. Work on CCCNC(=O)Cn1nc(C(C)C)c2cnn(C(C)(C)C)c2c1=O yielded an INHIBITION of -7.35%. For Cc1cc(NC(=O)N(C)CCN2CCN(c3ccccc3)CC2)on1, the INHIBITION was 35.5%. CCNC(=O)C1CCN(Cc2ccc(C(=O)Nc3cnns3)cc2)C1 (configuration not stated) was tested, and the INHIBITION was 12.2%. Compound COc1c(C)cnc(CSc2nnc(C)s2)c1C has an INHIBITION of -40.3%. Work on Cc1cc(OCc2ccc(C(=O)O)s2)ccc1Cl yielded an INHIBITION of -61.9%. CN(C)C(=O)[C@@H]1C[C@@H]2CCN(Cc3nccs3)C[C@@H]2O1 gave an INHIBITION of 19.9%. Work on Cn1ccnc1C1CCCN(C(=O)c2cc(F)cc(F)c2)C1 (configuration not stated) yielded an INHIBITION of 48.2%. For COC1C[C@@H]2CN(C(=O)c3ccc(C)s3)C[C@@H]2C1 (some centres not stated), the INHIBITION was -16.55%. O=C(Nc1cccnc1)c1nn(C2CCS(=O)(=O)C2)c2c1CCCC2 (configuration not stated) showed an INHIBITION of 36.6%. Work on COCC(=O)N1CCCC1c1cccc(Nc2ncc(C)s2)n1 (configuration not stated) yielded an INHIBITION of 42.4%. Compound Cc1cc(O)ccc1-c1cc(-c2cnn(C)c2C2CC2)c(C#N)c(N)n1 has an INHIBITION of 87.9%. Compound CC(=O)NCCC1CCN(c2nc(C(C)(C)C)nc3c2cnn3C)CC1 has an INHIBITION of 64.9%. In the case of Cc1ccc(CN2CCc3ncnc(-c4ccncc4)c3CC2)o1, the INHIBITION is reported as -4.32%. Cc1cc(N2CCC(O)(CN(C)C(=O)CCCN)C2)c2cnccc2n1 (configuration not stated) gave an INHIBITION of -16.8%. With O=c1[nH]cccc1-c1nccc(C2(c3ccccc3Cl)CCNCC2)n1 the INHIBITION was 33%. COc1ccc2c(c1)NC(=O)C2OC(=O)CCc1ccc(F)cc1 (configuration not stated) showed an INHIBITION of 14.9%. COc1nccc(N2CC[C@H](CO)[C@@H](O)C2)c1C#N was tested, and the INHIBITION was -9.02%. O=c1c(NCCc2ccc(O)cc2)c(NCc2ccccn2)c1=O showed an INHIBITION of 23.7%. O=C(NCCc1nccs1)c1cn(CCN2CCNCC2)nn1 gave an INHIBITION of -45%. For CC(O)(CNC(=O)c1cccnc1-n1cccn1)c1cccs1 (configuration not stated), the INHIBITION was 35.4%. With Cc1ccccc1CSc1nc(N)cc(N2CCCC(O)C2)n1 (configuration not stated) the INHIBITION was 15.2%. CCOc1ccc(C(=O)Nc2c(C)nc3cccc(C)n3c2=O)cc1 showed an INHIBITION of -14.7%. CCOCc1cnc2n1CCN(C(=O)c1cccc3c1OCCO3)C2C (configuration not stated) was tested, and the INHIBITION was 52.1%. COc1ccccc1-n1c(C)cc(CNC(=O)NC(C)C)c1C showed an INHIBITION of 25.1%. COc1ccc(CNC(=O)c2ccc(=O)n(C)c2)cc1C gave an INHIBITION of 11.8%. Cc1nc2c(c(NCc3nc4ccccc4s3)n1)CCNCC2 showed an INHIBITION of 75.8%. Cc1nnc(N2CCc3cncnc3C2)c(C#N)c1C gave an INHIBITION of -5.08%. For CCCC(=O)N(CC)C(c1cccnc1)c1ccc2c(c1)CCO2 (configuration not stated), the INHIBITION was 29.4%. O[C@@H]1CN(Cc2cccnc2)C[C@H]1Oc1ccccc1 was tested, and the INHIBITION was 26.8%. In the case of COc1ccc(Cl)cc1CS(=O)(=O)Cc1noc(C)n1, the INHIBITION is reported as 34.7%. Fc1ccc(C(NCc2nnc(C3CC3)o2)C2CCC2)cc1 (configuration not stated) gave an INHIBITION of 23.9%. For CCN1CC2(CCN(C(=O)C(C)Oc3cccc(Cl)c3)CC2)OC1=O (configuration not stated), the INHIBITION was 14.9%. With Cc1[nH]c2cc(C3CCCCN3C(=O)C3CC3)nn2c(=O)c1C (configuration not stated) the INHIBITION was -3.02%. With O=C1NC2(CCN(CCc3ccccc3)CC2)CC1c1ccccc1 (configuration not stated) the INHIBITION was 52.6%. c1ccc2c(c1)CN(c1ncnc3c1CCNC3)CCO2 was tested, and the INHIBITION was 25.9%. Compound CN(C)CC1(O)CCCN(Cc2cnc(-c3ccco3)nc2)CC1 (configuration not stated) has an INHIBITION of 6.28%. For CCn1nc(C)c2nc(C(C)C)nc(NCC(C)O)c21 (configuration not stated), the INHIBITION was -3.11%. Compound CC[C@@]1(O)CCN(C(=O)c2ccc(CN3CCCCCC3)cc2)C[C@H]1O has an INHIBITION of 3.03%. Compound CC(C)c1nn(C)c(N(C)C)c1CNC1CCCCNC1=O (configuration not stated) has an INHIBITION of -4.13%. Compound N#Cc1ncn(CCS(=O)(=O)c2ccc(Cl)cc2)n1 has an INHIBITION of 54.3%. Compound Fc1ccc(CN2CCCCC2Cn2cncn2)c2ncccc12 (configuration not stated) has an INHIBITION of 21.6%. COc1nc2c(cc1C(=O)N1CCCOC(Cn3cccn3)C1)CCC2 (configuration not stated) showed an INHIBITION of 59.1%. Compound O=c1[nH]c2c(c(=O)n1C1CCCCC1)CCC2Nc1ccccc1 (configuration not stated) has an INHIBITION of -22.9%. For OCC1CCCN1c1cc(NCc2ccsc2)ncn1 (configuration not stated), the INHIBITION was 43.2%. In the case of CN(CCO)CC1COCCN1C(=O)C1CCCCC1 (configuration not stated), the INHIBITION is reported as 40.7%. CC(=O)Nc1ccc(CNC(=O)CNCc2sc(C)nc2C)cc1 gave an INHIBITION of 55.5%. In the case of COCC(C)(O)CNC(=O)c1cc(-c2ccc(F)cc2)nn1C (configuration not stated), the INHIBITION is reported as -89.3%. In the case of CC(C)n1nc(CN2CCCC2)c2c1CN(CC1CC1)CC2, the INHIBITION is reported as 58.3%. Work on CN(CCn1cccn1)C1CCCN(Cc2noc(C3CC3)n2)C1 (configuration not stated) yielded an INHIBITION of 39.7%. With COc1ccc(C2=NOC(C#N)C2)cc1 (configuration not stated) the INHIBITION was 15.9%. Compound O=C([C@H]1C[C@H]2OCC[C@H]2N(C(=O)c2ccncc2)C1)N1CCCC1 has an INHIBITION of -23.8%. In the case of Cc1noc(C)c1CN1CCC2(CC1)NC(=O)CC2c1ccncc1 (configuration not stated), the INHIBITION is reported as 25.5%. Work on CC(=O)N1CCN(CC(C)(O)c2cccc(C(F)(F)F)c2)CC1 (configuration not stated) yielded an INHIBITION of 33.3%. With Cc1cc(C)n(C2CCCN(C(=O)CCNc3ncccn3)C2)n1 (configuration not stated) the INHIBITION was 41.5%. In the case of COc1ccc(CNCCC(=O)N2CCc3sccc3C2)cc1O, the INHIBITION is reported as 76.2%. COc1cccc(N2CCN(Cc3ccc(NC(C)=O)cc3)CC2=O)c1 gave an INHIBITION of 38.5%. Compound CN(Cc1ccsc1)C(=O)COC(=O)c1cc(Cl)c[nH]1 has an INHIBITION of 14.8%. Cn1c2c(ccc1=O)CCN(Cc1ccoc1)CC2 showed an INHIBITION of -93%. Work on O=C(CCn1ccnc1)N1CC[C@H](Oc2ccc(F)cc2)[C@@H](O)CC1 yielded an INHIBITION of 32.05%. Compound CCc1cc(N2CCC(NC3CN4CCC3CC4)CC2)nc(N(C)C)n1 (configuration not stated) has an INHIBITION of 62.4%. COc1cccc(CN2CCCC2c2cccc(F)c2)c1OC (configuration not stated) gave an INHIBITION of 1.45%. In the case of Cc1nccc(N2CCCC(C)(c3[nH]ncc3C(N)=O)C2)n1 (configuration not stated), the INHIBITION is reported as -7.66%. Compound CN(c1ccccc1)c1ccc(CC2CCCN(CCO)C2)nn1 (configuration not stated) has an INHIBITION of 16.5%. Work on CC(C)(C)c1cnc(CN2CCC(NC(=O)Nc3ccccc3)CC2)o1 yielded an INHIBITION of 39.4%. Compound CC(C)NC(=O)C1CCc2nnc(CNC(=O)c3cccnc3)n21 (configuration not stated) has an INHIBITION of -57.8%. NC(=O)CC1CCN(C(=O)NCCc2ccc(Cl)s2)CC1 gave an INHIBITION of -17.6%. C[C@@H]1CN(c2nc(N)nc3c2CCC3)C[C@]1(C)O was tested, and the INHIBITION was 8.53%. CNC(=O)c1cnc(/C=C/c2cc(OC)cc(OC)c2)s1 was tested, and the INHIBITION was -76.5%. COc1ccc2nc(NC(=O)c3c(C(=O)O)cnn3C)sc2c1 showed an INHIBITION of 28.7%. OC(CN1CCN(Cc2ccc(F)c(F)c2)CC1)C1CC1 (configuration not stated) was tested, and the INHIBITION was -48.4%. In the case of CN(C)c1nc(N2CCCC2)nc2c1CCN(Cc1nccn1C)CC2, the INHIBITION is reported as 50.3%. With CN1CCN(c2ncccc2CNc2ncccc2C#N)CC1 the INHIBITION was -29.4%. With Cc1nnc2n1CCN(C(=O)c1cn(-c3ccc(F)cc3)nn1)C2 the INHIBITION was -6.39%. For O=C(c1ccc(Cl)cc1)N1CCC(N2CCCNC2=O)CC1, the INHIBITION was 40.8%. With O=C(Cc1ccon1)Nc1cncc(Br)c1O the INHIBITION was -9.23%. For CN1CC2(CCN(C(=O)c3cn4cccnc4n3)CC2)CC1=O, the INHIBITION was -28.9%. CCC[C@H]1CN(S(C)(=O)=O)C[C@@H]1NC(=O)Cc1ccc(F)cc1C gave an INHIBITION of 30.3%. COc1ccc(C(=O)NCc2ccc(C(=O)O)o2)cc1 gave an INHIBITION of 10.6%. CCCC(=O)Nc1cnn(CC(=O)Nc2ccc(SC)cc2)c1 was tested, and the INHIBITION was 14.3%. COCCN1CCCC1c1nccnc1Nc1ncc(C)s1 (configuration not stated) was tested, and the INHIBITION was 8.53%. COCC1(C(=O)N[C@H]2CN(c3ccnc(C)c3)C[C@@H]2C2CC2)CCC1 gave an INHIBITION of 51.3%. In the case of c1cc(-c2cscn2)cc(N2CCC(NCCc3cccs3)CC2)c1, the INHIBITION is reported as 75.5%. COCC1CN(Cc2ccoc2)Cc2cn(C)nc21 (configuration not stated) showed an INHIBITION of 7.24%. CC(=O)c1cccc(-c2c[nH]c(C)n2)c1 gave an INHIBITION of -30.5%. Compound COc1ccc(CC2CN(Cc3cncn3C)CCO2)cc1 (configuration not stated) has an INHIBITION of 47.1%. For Cc1cc(C2CCCN(S(=O)(=O)c3cn[nH]c3)C2)ccn1 (configuration not stated), the INHIBITION was 19.6%.
